Laboratory results taken from PubChem BioAssay (NCI).
This is part of a sample that, as a whole, favours compounds with a hit. Of some 83,000 tested, about 20% had one in any assay.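 Single-dose data. Exposure time 48 hours. Values below 10 considered active.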

Key:
Assay in all cases: NCI-60 one-dose screen, 48 h (100 = growth as untreated, 0 = no growth, -100 = all killed)
NCI-H460 lung = settings: 10 µM unless noted
HOP-92 NSCLC = settings: 10 µM unless noted
NCI-H522 lung = settings: 10 µM unless noted
A549/ATCC NSCLC = settings: 10 µM unless noted
786-0 renal = settings: 10 µM unless noted
COLO 205 colon = settings: 10 µM
DU-145 prostate = settings: 10 µM unless noted
K-562 leukemia = settings: 10 µM unless noted
MALME-3M melanoma = settings: 10 µM unless noted
MDA-MB-231 breast = settings: 10 µM unless noted
RXF 393 renal = settings: 10 µM unless noted
SF-268 CNS = settings: 10 µM unless noted
SF-295 CNS = settings: 10 µM unless noted
SF-539 CNS = settings: 10 µM unless noted
UACC-257 melanoma = settings: 10 µM unless noted
M14 melanoma = settings: 10 µM unless noted
HCT-15 colon = settings: 10 µM
HT29 colon = settings: 10 µM unless noted
SNB-75 CNS = settings: 10 µM unless noted
PC-3 prostate = settings: 10 µM unless noted
SK-MEL-5 melanoma = settings: 10 µM unless noted
UACC-62 melanoma = settings: 10 µM unless noted
LOX IMVI melanoma = settings: 10 µM unless noted
SK-MEL-28 melanoma = settings: 10 µM unless noted
SK-MEL-2 melanoma = settings: 10 µM unless noted
SN12C renal = settings: 10 µM unless noted
UO-31 renal = settings: 10 µM unless noted
TK-10 renal = settings: 10 µM unless noted
ACHN renal = settings: 10 µM unless noted
CAKI-1 renal = settings: 10 µM unless noted
A498 renal = settings: 10 µM unless noted
HL-60(TB) leukemia = settings: 10 µM unless noted
CCRF-CEM leukemia = settings: 10 µM unless noted
MOLT-4 leukemia = settings: 10 µM
SR leukemia = settings: 10 µM
RPMI-8226 leukemia = settings: 10 µM unless noted
OVCAR-8 ovarian = settings: 10 µM unless noted
OVCAR-5 ovarian = settings: 10 µM unless noted
OVCAR-4 ovarian = settings: 10 µM unless noted
SK-OV-3 ovarian = settings: 10 µM unless noted
IGROV1 ovarian = settings: 10 µM
OVCAR-3 ovarian = settings: 10 µM unless noted
NCI/ADR-RES ovarian = settings: 10 µM unless noted
T-47D breast = settings: 10 µM unless noted
BT-549 breast = settings: 10 µM
MDA-MB-435 melanoma = settings: 10 µM unless noted
SW-620 colon = settings: 10 µM unless noted
MCF7 breast = settings: 10 µM unless noted
HCT-116 colon = settings: 10 µM unless noted
HCC-2998 colon = settings: 10 µM unless noted
KM12 colon = settings: 10 µM unless noted
NCI-H322M lung = settings: 10 µM unless noted
HOP-62 NSCLC = settings: 10 µM unless noted
SNB-19 CNS = settings: 10 µM unless noted
U251 CNS = settings: 10 µM unless noted
EKVX NSCLC = settings: 10 µM unless noted
HS 578T breast = settings: 10 µM unless noted

Measured: growth

CCOP(=O)(OCC)Oc1ccc(Sc2ccc(OP(=O)(OCC)OCC)cc2)cc1
inactive: NCI-H460 lung 113% | HOP-92 NSCLC 79.7% | NCI-H522 lung 91.2% | A549/ATCC NSCLC 97.5% | 786-0 renal 92.6% | COLO 205 colon 110% | DU-145 prostate 103% | K-562 leukemia 102% | MALME-3M melanoma 93.5% | MDA-MB-231 breast 119% | RXF 393 renal 106% | SF-268 CNS 100% | SF-295 CNS 97.5% | SF-539 CNS 104% | UACC-257 melanoma 93.1% | M14 melanoma 100% | HCT-15 colon 107% | HT29 colon 108% | SNB-75 CNS 95% | PC-3 prostate 90.9% | SK-MEL-5 melanoma 100% | UACC-62 melanoma 111% | LOX IMVI melanoma 107% | SK-MEL-28 melanoma 111% | SK-MEL-2 melanoma 94% | SN12C renal 101% | UO-31 renal 75% | TK-10 renal 107% | ACHN renal 115% | CAKI-1 renal 93.1% | A498 renal 85.2% | HL-60(TB) leukemia 96% | CCRF-CEM leukemia 86.3% | MOLT-4 leukemia 93.8% | SR leukemia 94.2% | RPMI-8226 leukemia 90% | OVCAR-8 ovarian 99.8% | OVCAR-5 ovarian 105% | OVCAR-4 ovarian 116% | SK-OV-3 ovarian 103% | IGROV1 ovarian 98% | OVCAR-3 ovarian 111% | NCI/ADR-RES ovarian 93.7% | T-47D breast 97.9% | BT-549 breast 96% | MDA-MB-435 melanoma 96.8% | SW-620 colon 113% | MCF7 breast 118% | HCT-116 colon 100% | HCC-2998 colon 102% | KM12 colon 99.9%

O=C1/C(=C/c2ccc(-c3ccccc3C(F)(F)F)o2)SC(=S)N1CCc1ccc(O)cc1
inactive: HL-60(TB) leukemia 20.8%

CC(=O)Nc1ccccc1-c1n[nH]c(=O)[nH]c1=O
inactive: HL-60(TB) leukemia 109%

CC(C)n1cc(C2=C(c3cccc4ccccc34)C(=O)NC2=O)c2cc(Br)ccc21
inactive: HL-60(TB) leukemia 54.1%

Clc1ccc(SSC(Cl)(Cl)Cl)cc1
inactive: NCI-H322M lung 112% | HOP-62 NSCLC 106% | NCI-H460 lung 101% | HOP-92 NSCLC 84.8% | NCI-H522 lung 107% | A549/ATCC NSCLC 100% | 786-0 renal 106% | COLO 205 colon 114% | DU-145 prostate 114% | K-562 leukemia 112% | MALME-3M melanoma 95.7% | MDA-MB-231 breast 116% | RXF 393 renal 112% | SF-268 CNS 104% | SF-295 CNS 103% | SF-539 CNS 103% | UACC-257 melanoma 112% | M14 melanoma 107% | HCT-15 colon 112% | HT29 colon 101% | SNB-75 CNS 106% | SNB-19 CNS 121% | U251 CNS 98.6% | PC-3 prostate 88.9% | SK-MEL-5 melanoma 110% | UACC-62 melanoma 116% | LOX IMVI melanoma 103% | SK-MEL-28 melanoma 120% | SK-MEL-2 melanoma 123% | EKVX NSCLC 108% | SN12C renal 102% | UO-31 renal 99.9% | ACHN renal 102% | A498 renal 111% | HL-60(TB) leukemia 113% | CCRF-CEM leukemia 109% | MOLT-4 leukemia 99.7% | SR leukemia 107% | RPMI-8226 leukemia 119% | OVCAR-8 ovarian 107% | OVCAR-5 ovarian 105% | OVCAR-4 ovarian 108% | SK-OV-3 ovarian 115% | IGROV1 ovarian 107% | OVCAR-3 ovarian 108% | NCI/ADR-RES ovarian 117% | T-47D breast 114% | MDA-MB-435 melanoma 105% | SW-620 colon 97.6% | MCF7 breast 108% | HCT-116 colon 101% | HCC-2998 colon 110% | KM12 colon 108%

C/C(=N/OC(=O)N(C)C)c1cc(Cl)ccc1Cl
inactive: HOP-62 NSCLC 95.6% | NCI-H460 lung 105% | NCI-H522 lung 83.5% | A549/ATCC NSCLC 101% | 786-0 renal 97.8% | DU-145 prostate 105% | K-562 leukemia 104% | MALME-3M melanoma 95.9% | MDA-MB-231 breast 111% | RXF 393 renal 102% | SF-268 CNS 99.4% | SF-295 CNS 98.6% | SF-539 CNS 103% | UACC-257 melanoma 103% | M14 melanoma 109% | HCT-15 colon 100% | HT29 colon 100% | SNB-75 CNS 82.1% | PC-3 prostate 106% | SK-MEL-5 melanoma 100% | UACC-62 melanoma 108% | SK-MEL-28 melanoma 113% | SK-MEL-2 melanoma 95.7% | SN12C renal 103% | UO-31 renal 77.4% | ACHN renal 100% | CAKI-1 renal 98.9% | A498 renal 86.8% | HL-60(TB) leukemia 95.1% | CCRF-CEM leukemia 91.7% | MOLT-4 leukemia 89.7% | SR leukemia 90.7% | RPMI-8226 leukemia 97.9% | OVCAR-8 ovarian 103% | OVCAR-5 ovarian 104% | OVCAR-4 ovarian 107% | SK-OV-3 ovarian 98.3% | IGROV1 ovarian 104% | OVCAR-3 ovarian 105% | HS 578T breast 105% | NCI/ADR-RES ovarian 99.4% | T-47D breast 96.7% | MDA-MB-435 melanoma 99.2% | SW-620 colon 101% | MCF7 breast 97.8% | HCT-116 colon 101% | HCC-2998 colon 102% | KM12 colon 106%
